Bioassay records from PubChem.
FMDV inh – High Throughput Screening for Foot and Mouth Disease Virus Antivirals; FMDV antiviral cell-based qHTS; Potency, µM (titrated, usually from 57.9 µM), for inactives: at the highest dose activity change, negative = inhibition, hits mostly inhibitors; 410,000 compounds, 1.2% hits; AID 1159524, 2015; calls by dose curve; tested in HEK293T cells; further: read-out not given here; potency means the concentration at half of the fitted maximal effect; nearly all actives have a fitted effect of over 45% in size
MARV entry inh – qHTS for inhibitors of binding or entry into cells for Marburg Virus; AID 540276, 2011; 300,000 compounds, 1.8% hits; Potency, µM (highest dose often 37.8 µM), for inactives: at the top dose activity change, negative = inhibition, actives largely listed as inhibitors; Marburg virus pseudotyped entry inhibition, cell reporter; calls by dose curve; tested in HEK293 cells; further: potency means the concentration at half of the fitted maximal effect
HCMV antiviral – qHTS Assay for inhibitors of the human cytomegalovirus (HCMV) | 410,000 compounds, 4.5% hits | HFF cells, HCMV-luciferase reporter, 72 h; stronger effect = lower value | AID 1259415, 2018 | activity change, negative = inhibition, % at 57.5 µM; in the data active means activity change below about -60%; inconclusive means no clear call, values can overlap the other calls; inactive means above about -39%
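Screen run at 2 compound doses on HFFs infected with reporter HCMV, MOI 1 PFU/cell. Luciferase activity from cell lysates at 72 h post infection gave inhibition relative to buffer-only and Salinomycin wells.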
LASV entry inh – qHTS for Inhibitors of binding or entry into cells for Lassa Virus; Lassa virus pseudotype entry inhibition, cell reporter; Potency, µM (highest dose often 37.9 µM), without a hit: at the top dose activity change, negative = inhibition, actives largely listed as inhibitors; 300,000 compounds, 1.2% hits; AID 540256, 2011; calls by dose curve; tested in HEK293 cells; further: potency means the concentration at half of the fitted maximal effect; nearly all actives have a fitted effect of over 50% in size
HCV inhibitor – qHTS Assay for Inhibitors of Hepatitis C Virus (HCV) | Huh7.5.1 HCVcc-Cre infection, luciferase reporter, 44 h | Potency, µM (highest dose often 41.8 µM), for the others: top-dose activity change, negative = inhibition, most hits filed as inhibitors | 340,000 compounds, 3.4% hits; active means well fitted inhibition curve with a large enough effect; inconclusive means small, poorly fitted or top-dose-only effect, or another doubt; inactive means no such curve, though single readings can be large or run the other way; further: potency means the concentration at half of the fitted maximal effect
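Infectious HCV cell culture screen: compound-treated cells (1,000/well, pre-plated 4 h) are infected with HCVcc-Cre at roughly 0.5 moi and grown 44 h. Infection is quantified by luciferase signal after 15 min substrate incubation at room temperature.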
The depositor's hits bear a star; ? = inconclusive; nt = not tested or not shown; ! = not active in a repeat; [ ] = dose if it differs, or a comment. A selection: hits, their analogues and other compounds. The true share with any hit is near 7.9%. On the % scale 0 is the no-effect control and ±100 the full control effect.

SMILES | FMDV inh | MARV entry inh | HCMV antiviral | LASV entry inh | HCV inhibitor
CCC(=O)c1ccc(OCC(=O)NC2CCN(Cc3ccccc3)CC2)cc1 | -2.3% | nt | -104.9* | nt | ?
Cc1cc(C)n(-c2ccccc2C#N)n1 | 3.9% | 5.8%[46.1 µM] | -15.0 | ? | 8.6%
CC(C)Oc1ccc(CNC(=O)CC(c2ccccc2)c2cc(Cl)ccc2O)cc1 (stereo not drawn) | ? | ? | -23.8 | 7.3µM* | ?
NC(=O)c1sc2nc3c(c(-c4ccco4)c2c1N)CCCC3 | ? | nt | -64.3* | nt | -27.2%
CN(Cc1ccccc1)C(=S)NC(=O)c1ccccc1 | 2.8% | ? | 7.2 | -26.9%[46.1 µM] | 7.6%
COc1cc(C=NNc2ncnc3c2cnn3C(C)C)ccc1O | nt | nt | nt | 12.5µM* | nt
O=C(CSc1oc(-c2ccccc2)nc1S(=O)(=O)c1ccc(Cl)cc1)NC1CCCCC1 | -0.2% | ? | 6.9 | 8.6%[46.1 µM] | nt
CC(=O)N1CCc2c(sc3c2c(=O)n(CCc2ccccc2)c(=O)n3CC(=O)Nc2ccccc2F)C1 | 0.3% | -12.7%[46.1 µM] | ? | nt | nt
OC(COc1cccc2ccccc12)CN1CCN(c2ccccc2)CC1 (stereo not drawn) | -10.3% | nt | 29.2 | nt | 1.7%
COc1cc(C(=O)Nc2ccc(S(=O)(=O)N3CCCCC3C)cc2)cc(OC)c1OC (stereo not drawn) | -9.0% | -14.5% | ? | -19.0% | 12.6µM*
Cc1nc(N2CCN(Cc3ccc4c(c3)OCO4)CC2)c2oc3ccccc3c2n1 | 28.2µM* | ? | -29.9 | -27.6% | -8.1%
O=c1c2ccccc2nc(/C=C/c2cc(Br)ccc2O)n1CCO | ? | nt | -98.2* | nt | 14.1µM*
COC(=O)CC/C(C)=N\Nc1ccc([N+](=O)[O-])cc1[N+](=O)[O-] | -20.1% | ? | -103.1* | 6.1% | -16.2%
COc1ccc(N(C(=O)c2snc(C(N)=O)c2N)C(C(=O)NCc2ccccc2)c2ccc(F)cc2)c(OC)c1 (stereo not drawn) | -0.4% | ? | -80.4* | 8.91µM* | ?
c1ccc(-c2cc3c(N4CCOCC4)ncnc3s2)cc1 | ? | -47.4% | -17.7 | 2.4% | 10µM*
CC(=O)N1CCN(c2ccc(NCc3ccc4c(c3)OCO4)cc2)CC1 | -19.0% | ? | -27.4 | -2.7% | -17.4%
Cc1cccc(C(=O)N/N=C/c2ccc[nH]2)c1 | 21.5% | 2.9% | -28.4 | 9.7% | ?
O=C(NCCN1Cc2ccccc2OC(c2ccccc2F)C1)c1cncs1 (stereo not drawn) | -4.4% | nt | nt | nt | nt
Cc1c(C(=O)Nc2ccc(-c3nnc4n3CCCCC4)cc2)oc2ccc(Br)cc12 | 0.0% | ? | ? | ? | 11.2µM*
Cc1ncc2c(c1CNS(=O)(=O)N(C)C)CCN(C(=O)c1c(F)cccc1F)C2 | -5.2% | nt | nt | nt | nt
COc1cccc(N2CCN(C(=O)c3cnn(-c4ccc(C)cc4C)c3C3CCN(C(=O)OC(C)(C)C)CC3)CC2)c1 | ? | nt | 21.7 | 1.12µM* | nt
CC(Oc1ccc(F)cc1)C(=O)Nc1ccc2ccccc2c1 (stereo not drawn) | 8.9% | 11.6µM* | -66.6* | ? | ?
O=C(c1ccccc1)N1CCN(C(=O)c2nn3c(C(F)(F)F)cc(-c4ccccc4)nc3c2Br)CC1 | -25.4% | ? | 24.1 | -33.3%[46.1 µM] | ?
CCCCCN(C(=O)NC(=O)Nc1ccc(C)cc1)S(=O)(=O)c1ccccc1 | 95.3% | 10.2% | -17.1 | 15.5% | 5.0%
COc1ccc(C(=O)Oc2ccc(F)cc2C(=O)/C=C/c2ccc(OC)c(OC)c2)cc1 | 39.8µM* | -14.2% | ? | ? | -11.6%
SMILES | FMDV inh | MARV entry inh | HCMV antiviral | LASV entry inh | HCV inhibitor
COc1ccc(C(=O)Nc2cc(C)nn2-c2cccc(F)c2)cc1OC | -19.9% | nt | 23.6 | nt | -20.6%
CC(C)NC(=O)c1csc(N2CCN(CCc3ccccc3)C2=O)n1 | nt | nt | 11.2 | nt | nt
O=C(OCCNc1nc(-c2ccccc2)nc2ccccc12)c1cccnc1 | -22.4% | nt | 4.5 | nt | ?
COc1ccc(-c2nc3ccccc3nc2-c2ccc(OC)c(OC)c2)cc1OC | -19.1% | nt | -9.3 | nt | -22.6%
Clc1ccccc1Cn1nc(-c2ccccc2)nc1-c1ccccc1 | -3.5% | 7.5% | -33.0 | -9.4% | 11.4%
COc1ccc(CCN(C)C2CCCN(S(=O)(=O)c3ccccc3)C2)cc1OC (stereo not drawn) | -4.3% | nt | -0.6 | nt | 0.7%
COc1ccc(C2=NOC(COc3ccc4c(C)cc(=O)oc4c3)C2)c(OC)c1 (stereo not drawn) | 2.9% | ? | -68.9* | ? | ?
CC(C)(C)c1onc(OCP(=O)(O)O)c1CC(N)C(=O)O (stereo not drawn) | nt | ? | nt | -6.0% | nt
Cc1ccc(Cl)cc1N1CCN(C(=O)Cn2cnc3sc(C)c(S(=O)(=O)N4CCC(C)CC4)c3c2=O)CC1 | -20.4% | -19.4%[46.1 µM] | 22.7 | 11.2%[46.1 µM] | nt
Clc1cnc(N/N=C/c2cccs2)c(Cl)c1 | 17.4% | ? | 51.8 | ? | -18.6%
Cc1nc(-c2ccc(S(=O)(=O)Nc3cc(Cl)ccc3C)cc2)co1 | 33.0% | nt | 29.5 | -10.4%[46.1 µM] | nt
NC(=O)c1sc2nc(N3CCCCC3)c3c(c2c1N)CCCC3 | 20.0% | ? | -2.4 | -6.6% | -8.1%
CCc1ccc(NC(=O)CN2C(=O)C3(SCC(=O)N3c3ccccc3)c3ccccc32)cc1 (stereo not drawn) | -10.8% | nt | -32.7 | ? | nt
O=c1c2c3c(sc2n2cnnc2n1Cc1ccccc1)CN(Cc1ccccc1)CC3 | ? | -27.7% | 9.9 | -1.3% | 7.94µM*
Cc1ccc(NC(=O)CCNS(=O)(=O)c2ccc(Br)s2)cc1 | 16.6% | -15.9%[46.1 µM] | 44.1 | ? | ?
CN1CCN(C(=O)c2ccc(CSc3ccc(Cl)cc3)cc2)CC1 | ? | ? | -14.5 | 8.5% | ?
Cc1cc(C(=O)COc2cccc([N+](=O)[O-])c2)c(C)n1C1CC1 | 19.4% | nt | ? | nt | 11.2µM*
CC(C)CC(NC(=O)c1ccc(Cl)cc1)C(=O)OCC(=O)c1ccc2c(c1)NC(=O)CO2 (stereo not drawn) | ? | ? | -103.4* | ? | ?
CCC1CN(C(=O)N2CCC(C(=O)NCCc3ccc(OC)cc3OC)CC2)c2ccccc2O1 (stereo not drawn) | ? | nt | -20.8 | nt | 12.6µM*
Cc1nc2ccccn2c(=O)c1NC(=O)c1cccc(F)c1 | -0.6% | nt | 25.8 | -6.4%[46.1 µM] | nt
C=CCn1cc(C(=O)NCc2cccnc2)c(=O)c2cc(S(=O)(=O)N(CC)CC)ccc21 | -10.9% | nt | -60.9* | nt | -14.2%
CCOc1cccc2sc(=NC(=O)CCS(=O)(=O)c3ccccc3)n(CC)c12 | ? | nt | ? | nt | 11.2µM*
CN1C(=O)C(n2ccc3ccccc32)c2cc(Cl)ccc21 (stereo not drawn) | nt | nt | -6.2 | nt | nt
Cc1ccc(-n2c(-c3ccco3)nc3c(cnn3-c3ccccc3C)c2=O)cc1 | ? | -7.2%[46.1 µM] | -61.4*! | ? | 9.2%
CS(=O)(=O)Nc1ccccc1C(=O)Nc1cc(Cl)cc(Cl)c1 | ? | ? | -103.0* | ? | ?
Cc1c2c(n3c(nc4ccccc43)c1C#N)N(CCN(C)C)CC2 | -11.8% | ? | 34.9 | 0.1%[46.1 µM] | 11.2µM*
